In the library only some 11% were active in any assay of this set; here they are far more common.
Pf growth 48h – inhibits P. falciparum growth in the first generation, 48 h; Potency, µM (series often up to 28.7 µM), actives largely listed as inhibitors; hit rate 5.9% among 310,000; P. falciparum luciferase growth in erythrocytes, 48 h; AID 504832
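In quantitative HTS format, infected erythrocytes bearing luciferase-reporter parasites were treated for a single generation at 37 C. Luminescence after adding detection reagent served as the growth measure.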
AmpC inh detg – blocks E. coli AmpC beta-lactamase in detergent assay | hit rate 0.041% among 370,000 | P00811 | Potency, µM (top dose mostly 114 µM), hits mostly inhibitors | AmpC hydrolysis of nitrocefin, absorbance 480 nm, 0.01% Triton; also: nearly all actives have a fitted effect of over 25% in size
Target sequence (P00811 whole entry, looked up): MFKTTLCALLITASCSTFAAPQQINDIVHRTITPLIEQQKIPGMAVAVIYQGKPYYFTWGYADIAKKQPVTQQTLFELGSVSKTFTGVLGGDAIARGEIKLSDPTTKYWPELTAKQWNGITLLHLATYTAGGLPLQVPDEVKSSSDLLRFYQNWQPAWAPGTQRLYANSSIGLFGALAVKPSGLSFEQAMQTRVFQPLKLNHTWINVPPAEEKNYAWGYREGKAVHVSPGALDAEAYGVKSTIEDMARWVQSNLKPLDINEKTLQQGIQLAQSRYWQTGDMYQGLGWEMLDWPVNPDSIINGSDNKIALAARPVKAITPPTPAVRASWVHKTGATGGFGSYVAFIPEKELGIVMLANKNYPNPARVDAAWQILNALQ
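AmpC (5.3 nM in the dispensed reagent) in 20 mM phosphate pH 7.0 with 0.01% (detergent screen) or 0.0001% Triton X-100 was preincubated with compounds for 15 min at room temperature. Nitrocefin was then added from an 800 uM solution, and hydrolysis was followed at 480 nm.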
AMA1-RON2 inh – disrupts binding of P. falciparum AMA1 to RON2; AlphaScreen AMA1-biotinylated RON2 peptide binding; Potency, µM (top dose mostly 58.2 µM), most hits filed as inhibitors; hit rate 0.2% among 360,000; AID 720542; also: nearly all actives have a fitted effect of over 45% in size
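AMA1 (3D7) with his tag at 25 nM final met compounds first, then biotinylated RON2 peptide at 25 nM; detection used donor plus acceptor beads, 10 µg/mL apiece, read by AlphaScreen after 30 min at room temperature.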
AmpC inh no detg – blocks E. coli AmpC beta-lactamase in detergent-free assay. AmpC nitrocefin hydrolysis, absorbance 480 nm, 0.0001% Triton. Potency, µM (doses to about 57.1 µM), hits mostly inhibitors. hit rate 0.52% among 330,000. AID 485341; also: nearly all actives have a fitted effect of over 20% in size
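20 mM phosphate pH 7.0 + 0.01% (detergent screen) or 0.0001% Triton X-100; 5.3 nM AmpC reagent; cpd preinc 15 min RT; nitrocefin (800 uM stock) to start; A480 q20 s × 4 min; Activity was normalised to no-enzyme and no-compound control wells.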
HCV inhibitor – inhibitors of hepatitis C virus infection; Huh7.5.1 HCVcc-Cre infection, luciferase reporter, 44 h; Potency, µM (titrated, usually from 41.8 µM), usual class: inhibitors; hit rate 3.4% among 340,000
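1,000 cells/well; 4 h culture; + compound; + HCVcc-Cre (~0.5 moi); 44 h; luciferase substrate, RT 15 min; read 15 sec.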
Pf growth 96h – P. falciparum growth inhibition at 96 hours. P. falciparum luciferase reporter growth, 96 h. Potency, µM (titrated, usually from 28.7 µM), actives largely listed as inhibitors. hit rate 6.9% among 320,000. AID 504834
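P. falciparum expressing integrated firefly luciferase grown in erythrocytes (2% hematocrit, 0.05% parasitemia final) with compounds for 96 hours at 37 C, 5% CO2. Growth inhibition read as loss of luminescence after adding luciferase detection reagent.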
Of the large screens only hits and unclear results are named; the others gave an inactive call. Calls follow the shape of the dose curve; as a rule, active = well fitted curve in the direction sought with a large enough effect; inconclusive = small, poorly fitted or top-dose-only effect, or another doubt; inactive = no such curve, though single readings can be large; an effect the other way counts as inactive or inconclusive.

COc1ccc2c(CC(=O)Nc3ccc(OC)c(NS(=O)(=O)c4ccc(F)cc4)c3)coc2c1	Pf growth 48h inconclusive, AmpC inh detg inconclusive, HCV inhibitor inconclusive, Pf growth 96h 15µM
COc1ccc(CCNC(=O)CCc2c(C)nc3cc(-c4ccccc4)nn3c2C)cc1OC	none (no result: Pf growth 48h, AMA1-RON2 inh, AmpC inh no detg, HCV inhibitor, Pf growth 96h)
CCN1C(=O)[C@H]2[C@@H](c3ccc(-c4ccc5c(c4)OCO5)c(OC)c3)N[C@@](CC(C)C)(C(=O)OC)[C@H]2C1=O	Pf growth 48h 6.6µM, Pf growth 96h 13µM
COCCN1Cc2cccc(C(=O)Nc3ccc(C(=O)OC)cc3)c2C1=O	none (no result: Pf growth 48h, AMA1-RON2 inh, AmpC inh no detg, HCV inhibitor, Pf growth 96h)
CCOC(=O)c1c2n(c3c(NCc4ccccc4)ncnc13)CCCC2	Pf growth 48h inconclusive, AmpC inh detg inconclusive, HCV inhibitor 5µM
CCN(CC)CCNC(=O)c1cc(S(=O)(=O)N2CCc3ccccc32)cn1C	AmpC inh detg inconclusive
Cc1ccc2c(c1)C1CN(C)CCC1N2C(=O)Cc1cccs1 (configuration not stated)	Pf growth 48h inconclusive, Pf growth 96h 0.93µM
CCOC(=O)C1=C(CN2CCN(c3cc(C)ccc3C)CC2)NC(=O)NC1c1ccc(Cl)cc1 (configuration not stated)	none (no result: Pf growth 48h, AMA1-RON2 inh, AmpC inh no detg, HCV inhibitor, Pf growth 96h)
COc1cc(NC(=O)c2cc(S(=O)(=O)N3CCc4ccccc43)cn2C)cc(OC)c1OC	Pf growth 48h 12µM
CCOC(=O)CNC(=S)N(Cc1ccco1)Cc1ccccc1Cl	Pf growth 96h 2.6µM
COc1cc2c(cc1O)[C@@H]1Cc3ccc(OC)c(O)c3CN1CC2	Pf growth 48h 12µM, HCV inhibitor 2.5µM, Pf growth 96h 6.6µM
COc1ccccc1CC(=O)Nc1cccc(S(=O)(=O)N2CCOCC2)c1	HCV inhibitor inconclusive, Pf growth 96h inconclusive
Cc1ccc(S(=O)(=O)N2CCN(C(=O)COC(=O)c3ccccn3)CC2)c(C)c1	AmpC inh detg inconclusive
COc1ccccc1N(C)S(=O)(=O)c1ccc(C(=O)Nc2cccc(S(=O)(=O)N3CCOCC3)c2)cc1	HCV inhibitor 10µM (no result: Pf growth 48h, AmpC inh detg, AmpC inh no detg, Pf growth 96h)
CSc1ncc(Cl)c(C(=O)Nc2ccccc2Cl)n1	AmpC inh detg inconclusive
CC(C)(C)c1ccc(C(=O)N/C(=C\c2cccs2)C(=O)NCc2ccco2)cc1	Pf growth 48h inconclusive, Pf growth 96h 8.3µM
COc1ccc(/C=C/C(=O)Nc2ccc(-n3nncc3-c3ccccc3)cc2)cc1OC	Pf growth 48h inconclusive, HCV inhibitor 13µM
COc1ccc(OC)c(-c2nc(C(=O)NCCCN3CCOCC3)cc3c2[nH]c2ccccc23)c1	Pf growth 48h 2.3µM, HCV inhibitor inconclusive, Pf growth 96h 2.9µM
O=C(Cn1c2ncccc2c(=O)n1-c1ccccc1)NCc1ccccc1Cl	none (no result: Pf growth 48h, AMA1-RON2 inh, AmpC inh no detg, HCV inhibitor, Pf growth 96h)
Cc1ccc(S(=O)(=O)N2CCC(c3nnc(-c4cccc(C)c4)o3)CC2)cc1	none (no result: Pf growth 48h, AMA1-RON2 inh, AmpC inh no detg, HCV inhibitor, Pf growth 96h)
Cc1ccc2cccc(N)c2n1	Pf growth 96h 0.93µM
CCCCn1c(SCN2C(=O)c3ccccc3C2=O)nc2cc(S(N)(=O)=O)ccc21	AmpC inh detg inconclusive
O=C(Nc1ccc2c(c1)OCCO2)c1cc2sccc2n1Cc1ccc(F)cc1	Pf growth 48h inconclusive, HCV inhibitor inconclusive, Pf growth 96h 10µM
COc1ccc(OC)c(-c2cc(C(=O)NCCN3CCOCC3)no2)c1	AmpC inh detg inconclusive, HCV inhibitor inconclusive, Pf growth 96h inconclusive
CC1Cc2cc(S(=O)(=O)CCC(=O)N3CCN(c4ccccc4)CC3)ccc2N1C(=O)C1CC1 (configuration not stated)	AmpC inh detg inconclusive, HCV inhibitor inconclusive, Pf growth 96h 9.3µM
COc1ccccc1C(=O)Nc1nnc2n1CCS2	none (no result: Pf growth 48h, AMA1-RON2 inh, AmpC inh no detg, HCV inhibitor, Pf growth 96h)
CCOc1ccc(C(=O)NCC(c2ccc3c(c2)OCO3)N2CCN(c3ccc(F)cc3)CC2)cc1 (configuration not stated)	none (no result: Pf growth 48h, AMA1-RON2 inh, AmpC inh no detg, HCV inhibitor, Pf growth 96h)
CCc1ccc(CN(Cc2ccco2)c2cnc(S(C)(=O)=O)nc2C(=O)Nc2ccc(C)c(Cl)c2)cc1	none (no result: Pf growth 48h, AMA1-RON2 inh, AmpC inh no detg, HCV inhibitor, Pf growth 96h)
OC(c1cc(-c2cccc(Cl)c2)nc2ccccc12)C1CCCCN1 (configuration not stated)	HCV inhibitor inconclusive (no result: Pf growth 48h, AmpC inh detg, AmpC inh no detg, Pf growth 96h)
O=C(CC1Sc2ccccc2NC1=O)Nc1cccnc1 (configuration not stated)	none
COc1cc(-c2nc(C(=O)NC3CCCCC3)cc3c2[nH]c2ccccc23)cc(OC)c1OC	Pf growth 48h 6.6µM, HCV inhibitor inconclusive, Pf growth 96h inconclusive
CCCCNC(=S)N1CCn2cccc2C1c1ccccc1 (configuration not stated)	Pf growth 48h 4.7µM, Pf growth 96h inconclusive
COc1ccccc1NC(=O)c1ncn(-c2ccccc2)n1	none (no result: Pf growth 48h, AMA1-RON2 inh, AmpC inh no detg, HCV inhibitor, Pf growth 96h)
COc1ccc(C(=O)NC2CC2)cc1OC1CCN(Cc2ccccc2)CC1	Pf growth 96h inconclusive
Cc1ccc2cccc(NC(=O)C(C)Oc3ccc(Cl)cc3Cl)c2n1 (configuration not stated)	none (no result: Pf growth 48h, AMA1-RON2 inh, AmpC inh no detg, HCV inhibitor, Pf growth 96h)
Cc1ccc(CNc2ncnc3c2nc2n3CCCC2)cc1	none (no result: Pf growth 48h, AMA1-RON2 inh, AmpC inh no detg, HCV inhibitor, Pf growth 96h)
O=C(Nc1ccc2c(c1)OCCO2)c1cc2sccc2n1Cc1ccccc1	Pf growth 48h inconclusive, AmpC inh no detg inconclusive, HCV inhibitor 11µM, Pf growth 96h inconclusive

Screening results from PubChem BioAssay.
